# Source: PubChem BioAssay (National Center for Advancing Translational Sciences (NCATS))
# Compounds with a hit are over-represented: about 12% of the library has one in this group of screens.
# PLK1 PBD block – inhibitors of human PLK1 polo-box domain binding; P53350; Plk1 PBD binding of FITC phosphopeptide, fluorescence polarization; Potency, µM, for inactives: max response, negative = inhibition, hits mostly inhibitors; 360,000 tested, 2.8% active; note: potency is the fitted concentration of half-maximal effect; series mostly up to about 57 µM; % is set by controls: 0 for no effect and ±100 for the full control effect; nearly all actives have a fitted effect of over 65% in size
# G9a inh – G9a (human) methyltransferase inhibition; Q96KQ7; 350,000 tested, 8.8% active; Potency, µM (top dose mostly 102 µM), for inactives: at the top dose activity, negative = inhibition, most hits filed as inhibitors; G9a H3K9 monomethylation, AlphaScreen, 2 h; note: potency is the fitted concentration of half-maximal effect; % is set by controls: 0 for no effect and ±100 for the full control effect; nearly all actives have a fitted effect of over 75% in size
#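 Chemiluminescent proximity detection of H3K9 monomethylation, read after 10 min bead incubation in the dark. Reaction: 20 nM G9a, 500 nM biotin-H3K9 peptide, 20 uM SAM cofactor, 2 h, room temperature, following 15 min enzyme-compound preincubation.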
# PI5P4Ka inh – inhibitors of human PI5P4K alpha | max response, % | 330,000 tested, 1.2% active | PI5P4Kalpha enzyme, ADP-Glo luminescence, 60 min; active compounds read low | P48426; active = max response of -50% or lower; inconclusive = between -30% and -50%; inactive = -30% or higher; note: value at the top dose of about 77 µM; % is set by controls: 0 for no effect and ±100 for the full control effect
#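 Luminescence from ADP-Glo served as readout of PI5P4Kalpha activity in a qHTS format. Reaction: enzyme, substrate, compound, ATP at 5 microM final, 60 min at RT.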
# HP1b chromo inh – blocks HP1-beta chromodomain binding to methylated histone tails | 390,000 tested, 0.56% active | AlphaScreen HP1-beta / biotin-H3K9me3 peptide binding | P83916 | Potency, µM (titrated, usually from 114 µM), for inactives: top-dose activity change, negative = inhibition, most hits filed as inhibitors; note: potency is the fitted concentration of half-maximal effect; nearly all actives have a fitted effect of over 70% in size
#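 Compound inhibition of the preformed complex between 50 nM HP1-beta and 50 nM biotinylated H3K9me3 peptide was read by AlphaScreen. Buffer was PBS pH 7.4 with 0.01% Tween-20. Incubations ran 30 min at room temperature, with 10 ug/mL donor/acceptor beads.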
# BAZ2B inh – BAZ2B (human) inhibition | AlphaScreen BAZ2B-H3K14Ac peptide displacement | Q9UIF8 | 360,000 tested, 4.4% active | Potency, µM (doses to about 114 µM), without a hit: at the top dose activity change, negative = inhibition, most hits filed as inhibitors; note: potency is the fitted concentration of half-maximal effect; % is set by controls: 0 for no effect and ±100 for the full control effect; nearly all actives have a fitted effect of over 60% in size
#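 Multi-concentration screen (max 110 uM) measuring displacement of acetylated histone H3 peptide from BAZ2B by AlphaScreen, using 50 nM protein, 50 nM peptide and 10 ug/mL streptavidin donor plus Ni-chelate acceptor beads.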
# JMJD2A Tudor – JMJD2A Tudor domain (human) inhibition | O75164 | AlphaScreen JMJD2A-Tudor / H3K4me3 peptide binding | Potency, µM (titrated, usually from 114 µM), for the others: at the top dose activity change, negative = inhibition, usual class: inhibitors | 390,000 tested, 4.4% active | AID 504339; note: potency is the fitted concentration of half-maximal effect; % is set by controls: 0 for no effect and ±100 for the full control effect; nearly all actives have a fitted effect of over 50% in size
# The depositor's hits bear a star; ? = inconclusive; . = no result given; ! = a repeat was not active; [ ] = another dose, or the depositor's remark. Unless noted, calls come from the whole dose curve; as a rule, active = well fitted curve in the direction sought with a large enough effect; inconclusive = small, poorly fitted or top-dose-only effect, or another doubt; inactive = no such curve, though single readings can be large; an effect the other way counts as inactive or inconclusive.
SMILES,PLK1 PBD block,G9a inh,PI5P4Ka inh,HP1b chromo inh,BAZ2B inh,JMJD2A Tudor
Nc1c2c(nc3ccccc13)CSCC2,2.0%,.,-0.2,-5.0%,.,-24.5%
O=C(c1ccc(Cn2ccc([N+](=O)[O-])n2)cc1)N1CCN(Cc2ccccc2)CC1,-4.6%,.,3.2,4.6%,-13.4%,-24.0%
Cc1cccc(C(=O)NC(=S)Nc2ccc(N3CCOCC3)cc2)c1,-12.1%,7.94µM*,-0.4,?,31.6µM*,?
CCCCCC(=O)Nc1cccc(C2=NOC3(C2)C[C@H](C(N)=O)N(C(=O)c2ccccc2)C3)c1 (stereo partly drawn),-5.5%,-11.1%[59 µM],-20.6,37.5%,-18.0%,-32.4%
C#CCOCCOCCOCCNc1nc(N2CCN(C(=O)[C@H](CCCN=C(N)N)n3cc(C(N)[C@@H](C)CC)nn3)CC2)nc(N2CCN(C(=O)[C@H](CCC(=O)O)n3cc([C@@H](N)CCCCN)nn3)CC2)n1 (stereo partly drawn),-0.7%,.,24.1,16.5%,.,89.1µM*
Cc1ccc(S(=O)(=O)c2nc(-c3ccccc3Cl)oc2N2CCCCCC2)cc1,.,7.08µM*,.,?,?,-33.2%
O=C1NC(=O)c2cc(Nc3ccccc3)c(Nc3ccccc3)cc21,.,21.2µM*!,.,.,.,.
COc1ccc(N2CCN(c3cc(C)c4ccccc4n3)CC2)cc1,-9.7%,10µM*,9.9,?,?,?
CC1CCCCN1S(=O)(=O)c1ccc(C(=O)Nc2sc3c(c2C(N)=O)CC(C)(C)NC3(C)C)cc1 (stereo not drawn),.,-23.7%[59 µM],.,26.3%,-0.9%,-22.3%
COc1ccc(CCN2C(=O)C3C4CC(C5C(C(=O)N/N=C\c6ccc(Cl)cc6)=NOC45)C3C2=O)cc1OC (stereo not drawn),-5.5%,-14.3%,-5.1,30.1%,3.5%,-10.6%
O=C(CSc1cn[nH]n1)Nc1ccc(O)c(C(=O)O)c1,?,12.6µM*,-27.8,25.4%,-13.5%,-19.2%
CCN1C(=NCC2CC2)N[C@@H](c2ccccc2)C(C(=O)OC)=C1C,-13.9%,-12.7%[12.7 µM],-2.8,35.8%,-3.8%,?
CC(NC(=O)c1ccc(S(=O)(=O)N(C)C)cc1)c1ccc(-n2ccnc2)cc1 (stereo not drawn),-14.8%,2.0%,-0.2,-2.7%,-33.8%,-13.6%
Nc1ccc2nc(CCCO)[nH]c2c1,2.9%,28.2µM*,-1.9,33.8%,50.1µM*,-9.5%
Cc1cccc(CNc2ncnc3ccc(-c4ccc5c(ccn5C)c4)cc23)c1,.,7.1%[12.7 µM],.,.,?,.
Cc1ccc2c(c1)c1c3n2CCN(C(=O)c2cccc(C(F)(F)F)c2)C3CCC1 (stereo not drawn),.,7.94µM*,.,-24.1%,28.2µM*,?
O=C(O)c1cnn2cc(-c3[nH]ncc3[N+](=O)[O-])cnc12,-3.1%,?,-23.7,4.3%,?,22.4µM*
O=C(CCC1CCCC1)N1CCC(N2CCCCCC2)CC1,-2.8%,?,1.3,?,56.2µM*,3.98µM*
O=C(O)c1ccccc1N=Nc1c(O)[nH]c2ccc([N+](=O)[O-])cc12,?,25.1µM*,-26.1,70.8µM*,50.1µM*,?
Cc1cccc(NC(=O)c2c(NC(=O)c3cccs3)sc3c2CCC(C)C3)c1 (stereo not drawn),.,69.8%[59 µM],.,63.9%,29.0%,12.7%
O=C(OCc1nnc(-c2ccccc2)o1)c1cc(S(=O)(=O)N2CCOCC2)c(Cl)cc1Cl,2.99µM*,-1.0%[12.7 µM],?,-18.7%,-1.5%,?
O=C1c2ccccc2C(=O)c2cc(S(=O)(=O)Nc3ccccc3)ccc21,8.0%,?,0.0,?,11.2µM*,?
O=C(O)/C=C/C(=O)NC1CCS(=O)(=O)C1 (stereo not drawn),-6.6%,3.16µM*,-2.0,56.9%,?,-6.6%
CN(CCOc1ccccc1)CC(=O)Nc1ccc([N+](=O)[O-])cc1Cl,-13.7%,7.2%[59 µM],0.6,-5.6%,?,?
COc1ccc(OC)c(Nc2nc3ccccc3nc2-n2nc(C)cc2C)c1,.,98.8%[59 µM],.,114.6%,27.5%,38.4%
Cc1cccc(C2(c3cccc(C)c3)CC2C(=O)NCC2CCCO2)c1 (stereo not drawn),26.7µM*,17.0%,-4.0,13.2%,0.0%,79.4µM*
CN1CCN(C(c2ccc(C(F)(F)F)cc2)c2ccc3cccnc3c2O)CC1 (stereo not drawn),3.77µM*,7.94µM*,?,?,39.8µM*,56.2µM*
